Among the data in PubChem BioAssay (NCI) are growth values, retold here.

Test systems include NCI-H23 lung; NCI-H226 lung; NCI-H322M lung; HOP-62 NSCLC; NCI-H460 lung; HOP-92 NSCLC; NCI-H522 lung; A549/ATCC NSCLC; 786-0 renal; COLO 205 colon.
Holding throughout (assay): NCI-60 one-dose screen, 48 h (100 = growth as untreated, 0 = no growth, -100 = all killed)
What all share (details): 10 µM unless noted

This is part of a sample that, as a whole, favours compounds with a hit. Of some 83,000 tested, about 20% had one in any assay.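 Step 1: grow cells in 96-well plates. Step 2: add test compound at a single concentration. Step 3: incubate 48 h. Step 4: record percent growth.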 Unmarked numbers belong to inactive results. The source made the active and inactive calls. Rule for the calls: active = growth percent below 10; inactive = the rest.

Regarding `O=C(Nc1ccc(Br)cc1)Nc1ccccc1Cl`, the growth with NCI-H23 lung was 63.2%; in the test on NCI-H226 lung it was 80%; in the test with NCI-H322M lung, 119%; with HOP-62 NSCLC, 92.7%; with NCI-H460 lung, 93.3%; in the test with HOP-92 NSCLC, 90.5%. Also, the growth with NCI-H522 lung is 56.8%; with A549/ATCC NSCLC, 82.5%; in the test on 786-0 renal it was 83.4%; in the test on COLO 205 colon, 106%.

With `COc1cc2c(cc1OCCCOc1cc3c(cc1OC)C(=O)N1CCC[C@H]1C=N3)C=CC(C)(C)O2`, the growth in the test with NCI-H23 lung was 107%; in the test on NCI-H226 lung it was 82.7%; in the test with NCI-H322M lung, 133%; in the test on HOP-62 NSCLC it was 101%; with NCI-H460 lung, 108%; in the test with HOP-92 NSCLC it was 66.3%. Further, the growth in the test on NCI-H522 lung is 83.7%; in the test on A549/ATCC NSCLC it was 99.3%; with 786-0 renal it was 102%; in the test with COLO 205 colon it was 103%.

As for `Cc1ccc2cc3c(NC(=O)c4cccnc4)nn(C)c3nc2c1`, the growth with NCI-H23 lung is 90%; with NCI-H226 lung, 85.3%; in the test on NCI-H322M lung it was 89.4%; in the test with HOP-62 NSCLC it was 101%; in the test on NCI-H460 lung it was 98.2%; with HOP-92 NSCLC it was 81.5%. Also, the growth in the test on NCI-H522 lung is 67.1%; in the test on A549/ATCC NSCLC it was 95.7%; in the test on 786-0 renal, 98.6%; in the test on COLO 205 colon, 85.5%.

As for `CCCCc1n(Cc2ccc3ccccc3n2)cc[n+]1Cc1ccc2ccccc2n1`, the growth was 4.77% (active) in the test with NCI-H23 lung; 26.7% with NCI-H226 lung; 41.4% in the test on NCI-H322M lung; 25.2% with HOP-62 NSCLC; 16.5% in the test with NCI-H460 lung; 4.31% (active) in the test with HOP-92 NSCLC. For the same molecule, the growth with NCI-H522 lung was 10%; with A549/ATCC NSCLC, 44.8%; in the test on 786-0 renal it was 56.9%; in the test with COLO 205 colon it was -34.4% (active).

In the case of `C=C(C)C1CCC2(C(=O)O)CCC3(C)C(CCC4C5(C)CCC(O)C(C)(C)C5CCC43C)C12` (centres undefined), the growth in the test on NCI-H23 lung is -50.3% (active); in the test with NCI-H226 lung, 33.2%; in the test on NCI-H322M lung, 6.5% (active); in the test on HOP-62 NSCLC, -59.1% (active); in the test on NCI-H460 lung, -22.5% (active); with HOP-92 NSCLC, -26.2% (active). Also, the growth was 1.49% (active) in the test on NCI-H522 lung, -53.5% (active) in the test with A549/ATCC NSCLC, -66.5% (active) with 786-0 renal and -45.3% (active) in the test on COLO 205 colon.

For `CCN(CC)CCCCCCCNc1cc(OC)cc2c(C)ccnc12`, the growth in the test with NCI-H23 lung is 87.6%; with NCI-H226 lung it was 86.6%; with NCI-H322M lung it was 94.8%; in the test on HOP-62 NSCLC, 93.3%; in the test on NCI-H460 lung, 85.2%; in the test on HOP-92 NSCLC, 57.5%. Besides, the growth is 71.4% in the test on NCI-H522 lung, 94.7% with A549/ATCC NSCLC, 80.8% in the test on 786-0 renal and 72.9% in the test with COLO 205 colon.

For `Fc1[nH]nc2ccc([C@@H]3Nc4ccc5[nH]ncc5c4[C@H]4C5CCC(C5)[C@@H]34)cc12` (some centres undefined), the growth with NCI-H23 lung is 45.2%; with NCI-H226 lung it was 47.5%; with NCI-H322M lung it was 47.7%; in the test with HOP-62 NSCLC, 37.6%; with NCI-H460 lung, 11.5%; in the test on HOP-92 NSCLC, 67.3%. Also, the growth in the test on NCI-H522 lung was 10.3%; with A549/ATCC NSCLC it was 28%; with 786-0 renal it was 51.9%; in the test with COLO 205 colon it was 9.22% (active).

Consider `NS(=O)(=O)c1ccc(N2N=C(c3cccs3)CC2c2ccccc2O)cc1` (centres undefined), for which the growth in the test with NCI-H23 lung was 28.1%; in the test with NCI-H226 lung, 19.2%; with NCI-H322M lung, 25.4%; in the test with HOP-62 NSCLC, 24.4%; with NCI-H460 lung, -0.156% (active); in the test with HOP-92 NSCLC it was -8.37% (active). Besides, the growth is -23.9% (active) with NCI-H522 lung, 7.33% (active) in the test with A549/ATCC NSCLC, 10.8% in the test with 786-0 renal and -73.7% (active) with COLO 205 colon.

With `C=CCOc1c(Br)cc(Br)cc1Br`, the growth with NCI-H23 lung was 53.1%; with NCI-H226 lung it was 81.5%; with NCI-H322M lung it was 45%; in the test with HOP-62 NSCLC, 58.6%; in the test on NCI-H460 lung, 38.5%; in the test on HOP-92 NSCLC it was 90.6%. Moreover, the growth in the test with NCI-H522 lung is 27.6%; with A549/ATCC NSCLC, 59.7%; in the test with 786-0 renal it was 102%; with COLO 205 colon it was 103%.

Regarding `Cc1ccc(NC(=O)c2nc(S(C)(=O)=O)oc2-c2ccc(F)cc2)cc1Nc1ccc2ncn(C)c(=O)c2c1`, the growth was 60.4% with NCI-H23 lung; 85.2% in the test on NCI-H226 lung; 108% with NCI-H322M lung; 100% with HOP-62 NSCLC; 83.6% in the test on NCI-H460 lung; -7.9% (active) in the test with NCI-H522 lung. The growth was 102% in the test on A549/ATCC NSCLC and 78.8% in the test with 786-0 renal.

As to `Clc1cc(Br)ccc1-c1ccc(CNCC2CCNCC2)o1`, the growth in the test with NCI-H23 lung was 69.6%; with NCI-H226 lung, 48.4%; in the test with NCI-H322M lung, 60.2%; in the test on HOP-62 NSCLC, 41%; in the test on NCI-H460 lung, 9.35% (active); with NCI-H522 lung it was 55.3%. Besides, the growth with A549/ATCC NSCLC is 17%; in the test on 786-0 renal, 42.3%; in the test on COLO 205 colon, 27.9%.

`c1ccc(C(CC2=NCCCN2)c2ccccc2)cc1`: the growth in the test on NCI-H23 lung is 99.6%; in the test with NCI-H226 lung, 98%; with NCI-H322M lung, 99.7%; in the test with HOP-62 NSCLC it was 94.1%; with NCI-H460 lung, 102%; in the test on NCI-H522 lung it was 90.9%. Further, the results for the growth in the test with A549/ATCC NSCLC, in the test with 786-0 renal and with COLO 205 colon were 91.7%, 107% and 102%, respectively.

Take `Fc1ccc(-c2nnc(N3CCOCC3)c3ccccc23)cc1`: the growth with NCI-H23 lung was 111%; with NCI-H226 lung, 97.2%; with NCI-H322M lung it was 94.2%; in the test with HOP-62 NSCLC it was 97.1%; in the test with NCI-H460 lung, 103%; with NCI-H522 lung it was 101%. In addition, the growth was 102% in the test with A549/ATCC NSCLC, 105% with 786-0 renal and 89.6% with COLO 205 colon.

With `COc1ccc(/C=C/C(=O)c2ccc(NC(=O)CSc3nnc(-c4ccc(Cl)cc4)n3-c3ccccc3)cc2)cc1`, the growth is 92.4% with NCI-H23 lung; 104% with NCI-H226 lung; 106% with NCI-H322M lung; 103% in the test with HOP-62 NSCLC; 104% in the test with NCI-H460 lung; 84.6% in the test with NCI-H522 lung. Further, the growth in the test on A549/ATCC NSCLC was 74%; in the test on 786-0 renal, 98%; in the test with COLO 205 colon, 106%.
